# Laboratory results from PubChem BioAssay (NCATS).
# Results filed as inconclusive are left out. Values without a mark were called inactive. Calls of active or inactive are those of the source. The call rests on the fitted dose curve; in most records, active means well fitted curve in the direction sought with a large enough effect; inconclusive means small, poorly fitted or top-dose-only effect, or another doubt; inactive means no such curve, though single readings can be large; an effect the other way counts as inactive or inconclusive. *1 amine or outer side, *2 acyl side, *3 side chain or, on linkers, in order; H or OH if unused. Where a SMILES comes first, the peptide text is derived from it. Bridges are numbered along the chain shown (N, C = ends). [ ]: non-standard residue; d: D form. The star is where a group is joined. X5 = NC1=N[C@@H]([C@H](N[*:1])C(=O)[*:2])C[C@H](O)N1; X1 = CC[C@@H](C)[C@@H](N)C1=N[C@H](C(=O)*)CS1; ΔAla(Z-3-ureido) = NC(=O)N/C=C(\N)C(=O)O; d(aIle) = CC[C@H](C)[C@@H](N)C(=O)O; β3hOrn = NCCC[C@H](N)CC(=O)*; dOrn = NCCC[C@@H](N)C(=O)O; Dap = NC[C@H](N)C(=O)O
# Molecular target: Voltage-gated inwardly rectifying potassium channel KCNH2 (Homo sapiens) (UniProt Q12809)
# Assay: qHTS Assay for Small Molecule Inhibitors of the Human hERG Channel Activity (AID 588834);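 further: lower thallium flux fluorescence means stronger hERG block; nearly all actives have a fitted effect of over 50% in size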; further: potency means the concentration at half of the fitted maximal effect; on activity change, negative = inhibition: top concentration of the series differs between compounds; on the % scale 0 is the no-effect control and ±100 the full control effect
# Conditions: U2OS BacMam hERG, FluxOR thallium flux fluorescence; series mostly up to 46.1 µM; activity change, negative = inhibition: at the top concentration
# Summary of the method: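 Step 1: BacMam hERG transduction of U2OS, 4 hrs RT. Step 2: overnight 37 °C, plate 2000 cells/well, 4 hr. Step 3: FluxOR load, compound 10 min, stimulate, read fluorescence.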
# Chain of Voltage-gated inwardly rectifying potassium channel KCNH2 (Homo sapiens) (Q12809 whole entry, looked up): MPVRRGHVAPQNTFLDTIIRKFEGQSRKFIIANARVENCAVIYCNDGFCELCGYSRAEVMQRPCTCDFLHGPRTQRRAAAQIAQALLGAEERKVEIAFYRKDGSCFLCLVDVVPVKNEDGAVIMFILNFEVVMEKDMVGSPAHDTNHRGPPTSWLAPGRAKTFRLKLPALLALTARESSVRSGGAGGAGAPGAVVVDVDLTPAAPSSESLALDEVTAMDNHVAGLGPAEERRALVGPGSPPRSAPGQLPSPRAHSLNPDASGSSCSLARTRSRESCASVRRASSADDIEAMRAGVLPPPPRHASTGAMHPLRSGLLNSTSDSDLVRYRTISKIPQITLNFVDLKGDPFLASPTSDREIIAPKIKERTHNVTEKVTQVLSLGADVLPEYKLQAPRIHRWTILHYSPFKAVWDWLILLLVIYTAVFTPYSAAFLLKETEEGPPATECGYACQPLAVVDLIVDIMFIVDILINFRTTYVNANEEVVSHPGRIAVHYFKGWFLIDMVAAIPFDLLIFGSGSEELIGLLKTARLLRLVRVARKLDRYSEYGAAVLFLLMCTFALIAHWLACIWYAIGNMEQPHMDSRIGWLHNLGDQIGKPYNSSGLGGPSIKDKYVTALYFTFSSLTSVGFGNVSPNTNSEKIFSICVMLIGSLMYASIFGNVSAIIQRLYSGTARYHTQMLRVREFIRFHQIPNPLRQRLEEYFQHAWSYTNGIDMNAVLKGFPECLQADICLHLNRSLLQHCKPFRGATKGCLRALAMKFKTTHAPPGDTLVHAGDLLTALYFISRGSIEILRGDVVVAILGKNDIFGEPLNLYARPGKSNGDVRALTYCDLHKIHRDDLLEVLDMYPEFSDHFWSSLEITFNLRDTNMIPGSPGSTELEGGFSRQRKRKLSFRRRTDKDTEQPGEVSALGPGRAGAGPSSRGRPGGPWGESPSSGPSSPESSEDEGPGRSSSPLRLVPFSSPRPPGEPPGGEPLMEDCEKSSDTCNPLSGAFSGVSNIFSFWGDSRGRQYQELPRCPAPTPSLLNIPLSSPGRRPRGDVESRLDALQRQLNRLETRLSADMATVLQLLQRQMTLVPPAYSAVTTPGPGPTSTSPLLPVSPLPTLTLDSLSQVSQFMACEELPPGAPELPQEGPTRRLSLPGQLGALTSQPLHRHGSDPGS
Molecule,Potency,"activity change, negative = inhibition"
CCCCCCCCCc1ccc(OCCOCCO)cc1,14.1 µM (active),
NCCC[C@H](N)CC(=O)N[C@H]1CNC(=O)[C@H]([C@H]2C[C@H](O)NC(N)=N2)NC(=O)/C(=C/NC(N)=O)NC(=O)[C@H](CO)NC(=O)[C@H](CO)NC1=O (β3hOrn-[Dap]SS[ΔAla(Z-3-ureido)][X5]; lactam 1-C),,21.1%
OC[C@@H](O)C(O)[C@H](O)CO,,-11.7%
CC(=O)O[C@@H]1CC2CCC1(C)C2(C)C (some centres undefined),,-6.52%
CO/N=C(\C(=O)N[C@@H]1C(=O)N2C(C(=O)[O-])=C(C[n+]3ccc(N)n3CCO)CS[C@H]12)c1csc(N)n1,,13.6%
CC[C@@H](C)[C@@H](N)C1=N[C@H](C(=O)N[C@@H](CC(C)C)C(=O)N[C@@H](CCC(=O)O)C(=O)N[C@@H](C(=O)N[C@@H]2CCCCNC(=O)[C@@H](CC(N)=O)NC(=O)[C@@H](CC(=O)O)NC(=O)[C@@H](Cc3cnc[nH]3)NC(=O)[C@@H](Cc3ccccc3)NC(=O)[C@@H]([C@H](C)CC)NC(=O)[C@@H](CCCN)NC2=O)[C@@H](C)CC)CS1 (X1-LE[d(aIle)][dK][dOrn][dI][dF][dH][dD][dN]; lactam 4-C),,2.25% [at 20.6 µM]
CCN(CC)C(=O)[C@]1(c2ccccc2)C[C@@H]1CN,,12.1%
CC12CCC(C[N+](C)(CCC[N+](C)(C)C)C1)C2(C)C (centres undefined),,1.53%
CCC(=O)c1ccc2c(c1)N(CCCN1CCN(CCO)CC1)c1ccccc1S2,5.01 µM (active),
CC[C@H](C)[C@@H]1NC(=O)[C@H](Cc2ccc(O)cc2)NC(=O)[C@@H](N)CSSC[C@@H](C(=O)N2CCC[C@H]2C(=O)N[C@@H](CC(C)C)C(=O)NCC(N)=O)NC(=O)[C@H](CC(N)=O)NC(=O)[C@H](CCC(N)=O)NC1=O,,22.5%
CC[C@@H]1/C=C(\C)C[C@H](C)C[C@H](OC)[C@H]2O[C@@](O)(C(=O)C(=O)N3CCCC[C@H]3C(=O)O[C@H](/C(C)=C/[C@@H]3CC[C@@H](Cl)[C@H](OC)C3)[C@H](C)[C@@H](O)CC1=O)[C@H](C)C[C@@H]2OC,,3.82%
COc1ccc(C[C@H](C)NC[C@@H](O)c2ccc(O)c(NC=O)c2)cc1,14.1 µM (active),
CCCCCCCCCCCC(=O)OC[C@@H](O)C1OC[C@H](O)[C@H]1O (some centres undefined),,13.1%
H-RKDVY-OH,,2.74%
C[C@H](O)CN(C)C,,23.2%
CC(C)(CO)[C@@H](O)C(=O)NCCCC(=O)O,,9.65%
C=C1[C@H](CO)[C@@H](O)C[C@@H]1n1cnc2c(=O)[nH]c(N)nc21,,-0.589%
CC(C)(C)c1ccc(CN2CCN(C(c3ccccc3)c3ccc(Cl)cc3)CC2)cc1 (centres undefined),2.82 µM (active),
CC(=O)[C@H]1CC[C@H]2[C@@H]3C=CC4=CC(=O)CC[C@@]4(C)[C@H]3CC[C@]12C,,8.04% [at 20.6 µM]
CC(=O)Nc1c(I)c(C(=O)N[C@H]2C(O)O[C@H](CO)[C@@H](O)[C@@H]2O)c(I)c(N(C)C(C)=O)c1I (some centres undefined),,2.01% [at 20.6 µM]
CCCCCCCCCCCCCC(=O)OCC(COP(=O)([O-])OCC[N+](C)(C)C)OC(=O)CCCCCCCCCCCCC (centres undefined),,3.87%
C=CC[N@@+]12CC[C@@]34c5ccccc5N5/C=C6/[C@H]7C[C@H]8[C@@]9(CC[N@@+]8(CC=C)C/C7=C/CO)c7ccccc7N(/C=C(/[C@@H](C[C@@H]31)/C(=C\CO)C2)[C@H]54)[C@@H]69,,5.19% [at 20.6 µM]
NC(Cc1ccccc1)C(=O)O (centres undefined),,12.1%
O=C(OC[C@H]1O[C@](O)(COC(=O)c2cccnc2)[C@@H](OC(=O)c2cccnc2)[C@@H]1OC(=O)c1cccnc1)c1cccnc1,,-18.3%
C=C[C@]1(C)C[C@@H](OC(=O)CSCCN(CC)CC)[C@]2(C)[C@H](C)CC[C@]3(CCC(=O)[C@H]32)[C@@H](C)[C@@H]1O,2.24 µM (active),
CC(=O)N[C@@H](C=O)[C@@H](O)[C@H](O)[C@H](O)CO,,3.61%

# Molecular target: Luciferin 4-monooxygenase (Photinus pyralis) (UniProt P08659)
# Assay: Biochemical firefly luciferase enzyme assay for NPC (AID 624030);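 further: purified P. pyralis luciferase at 10 nM with luciferin and ATP substrate; 0% = DMSO and -100% = full luciferase inhibition by PTC124 control; nearly all actives have a fitted effect of over 70% in size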
# Conditions: purified P. pyralis luciferase, luminescence, 5 min; series mostly up to 58.6 µM; activity change, negative = inhibition: at the top concentration
# Summary of the method: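 Purified P. pyralis luciferase at 10 nM in 50 mM Tris Acetate (final), luminescence read within 5 minutes of enzyme addition to compounds. Activity normalised to PTC124 versus DMSO; concentration-response curves classed by r2, magnitude and activity.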
# Chain of Luciferin 4-monooxygenase (Photinus pyralis) (P08659 whole entry, looked up): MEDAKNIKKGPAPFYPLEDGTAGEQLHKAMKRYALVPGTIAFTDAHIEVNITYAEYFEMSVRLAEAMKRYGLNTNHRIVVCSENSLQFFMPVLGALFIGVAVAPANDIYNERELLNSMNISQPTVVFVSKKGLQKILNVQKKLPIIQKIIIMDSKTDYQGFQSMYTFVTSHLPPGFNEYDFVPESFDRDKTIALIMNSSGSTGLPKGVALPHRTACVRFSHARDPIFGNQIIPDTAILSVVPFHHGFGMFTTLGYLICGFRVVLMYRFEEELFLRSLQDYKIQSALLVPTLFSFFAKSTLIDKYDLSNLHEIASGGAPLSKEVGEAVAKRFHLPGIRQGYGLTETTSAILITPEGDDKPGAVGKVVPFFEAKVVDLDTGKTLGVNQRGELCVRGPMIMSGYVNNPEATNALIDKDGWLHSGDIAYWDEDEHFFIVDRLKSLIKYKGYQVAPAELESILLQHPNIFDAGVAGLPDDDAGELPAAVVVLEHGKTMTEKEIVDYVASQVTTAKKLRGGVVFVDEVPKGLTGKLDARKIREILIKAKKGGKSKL
Molecule,"activity change, negative = inhibition",Potency
CCCCCCCCCCCCCCCCCC[N+](C)(C)CCC[Si](OC)(OC)OC,-4.73%,
CC12CCC(C[N+](C)(CCC[N+](C)(C)C)C1)C2(C)C (centres undefined),-0.826%,
CCC(=O)c1ccc2c(c1)N(CCCN1CCN(CCO)CC1)c1ccccc1S2,8.34%,
COc1ccc(C[C@H](C)NC[C@@H](O)c2ccc(O)c(NC=O)c2)cc1,2.61%,
C[C@H](O)CN(C)C,-0.284%,
CC(=O)[C@H]1CC[C@H]2[C@@H]3C=CC4=CC(=O)CC[C@@]4(C)[C@H]3CC[C@]12C,-0.22% [at 24.9 µM],
CCCCCCCCCCCCCC(=O)OCC(COP(=O)([O-])OCC[N+](C)(C)C)OC(=O)CCCCCCCCCCCCC (centres undefined),0.845%,
CC(=O)N[C@@H](C=O)[C@@H](O)[C@H](O)[C@H](O)CO,,inactive

# Tested on: not listed separately
# Assay: S16 Schwann cell viability assay (CellTiter-Glo assay) (AID 624031);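 further: native untransfected S16 rat Schwann cells; cellular ATP luminescence as a viability measure; plate controls were DMSO-treated cells for no effect and cell-free wells for full effect; nearly all actives have a fitted effect of over 70% in size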
# Conditions: S16 rat Schwann cells viability, 24 h; series mostly up to 57.5 µM; activity change, negative = cytotoxicity: at the top concentration
# Summary of the method: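 Following overnight culture in 10% FBS DMEM, parental S16 rat Schwann cells are dosed for 24 h at 37 °C. Viability is read as CellTiter-Glo luminescence and expressed as % activity relative to DMSO (0%) and no-cell wells.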
row,Molecule,"activity change, negative = cytotoxicity"
1,CCCCCCCCCCCCCCCCCC[N+](C)(C)CCC[Si](OC)(OC)OC,1.19%
2,CC12CCC(C[N+](C)(CCC[N+](C)(C)C)C1)C2(C)C (centres undefined),-18.7%
3,C[C@H](O)CN(C)C,-9.66%
4,CC(=O)[C@H]1CC[C@H]2[C@@H]3C=CC4=CC(=O)CC[C@@]4(C)[C@H]3CC[C@]12C,-12.6% [at 25.7 µM]
5,CCCCCCCCCCCCCC(=O)OCC(COP(=O)([O-])OCC[N+](C)(C)C)OC(=O)CCCCCCCCCCCCC (centres undefined),0.712%
